Assay results reported in PubChem BioAssay (NCATS).
Calls of active or inactive are those of the source. Entries that show only a call come without a potency. Calls follow the shape of the dose curve; as a rule, active = well fitted activation curve with a large enough effect; inconclusive = small, poorly fitted or top-dose-only effect; inactive = no such curve, though single readings can be large or run the other way.

Biological target: Parathyroid hormone/parathyroid hormone-related peptide receptor (Homo sapiens) (UniProt Q03431)
Sequence (Q03431 whole entry, looked up): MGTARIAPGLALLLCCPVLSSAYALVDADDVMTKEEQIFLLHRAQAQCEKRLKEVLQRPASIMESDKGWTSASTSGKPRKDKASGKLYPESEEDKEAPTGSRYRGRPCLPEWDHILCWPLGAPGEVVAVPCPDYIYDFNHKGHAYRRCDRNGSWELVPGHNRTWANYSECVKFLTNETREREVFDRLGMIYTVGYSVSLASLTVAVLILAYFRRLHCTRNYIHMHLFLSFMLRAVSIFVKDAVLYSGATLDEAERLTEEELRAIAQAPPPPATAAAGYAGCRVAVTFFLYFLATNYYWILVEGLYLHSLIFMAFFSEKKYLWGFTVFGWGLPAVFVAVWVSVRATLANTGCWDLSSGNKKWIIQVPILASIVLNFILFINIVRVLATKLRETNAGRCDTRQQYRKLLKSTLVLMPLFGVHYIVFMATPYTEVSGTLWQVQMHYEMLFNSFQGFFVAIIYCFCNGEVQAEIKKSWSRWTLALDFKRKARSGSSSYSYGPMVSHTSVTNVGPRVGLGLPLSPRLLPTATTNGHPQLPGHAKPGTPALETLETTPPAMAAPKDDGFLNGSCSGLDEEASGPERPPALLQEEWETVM
Assay: qHTS for PTHR1 Agonists: Optimization Screen against the NCGC LOPAC library (AID 1347079)
Conditions: HEK293 GP2 PTHR1 GloSensor cAMP luminescence, 1 h; series mostly up to 57.1 µM
How it was run: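 Signal increase flags agonism. GP2 cells, derived from HEK-293, express human PTHR1 and a GloSensor cAMP construct.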

SMILES | Potency
CN1CCc2ccccc2Cc2[nH]c3ccccc3c2CC1 | inactive
O=C(/C=C/c1ccc(O)c(O)c1)OCCc1ccccc1 | inactive
CC(C)NC[C@@H](O)c1ccc(O)c(O)c1 | inactive
CC(C)NC[C@H](O)COc1cccc2[nH]ccc12 | inactive
Oc1cc2c(cc1O)CN(C(=S)NCCc1ccc(Cl)cc1)CCC2 | inactive
Cn1cc(C2=C(c3ccc(Cl)cc3Cl)C(=O)NC2=O)c2ccccc21 | inactive
Cc1cc(NC2CCCCC2)nc(-n2nc(C)cc2C)n1 | inactive
O=C(O)CNC(=O)C(CS)Cc1ccccc1 (configuration not stated) | inactive
COc1cccc(C(=O)NCCN2CCN(c3ccc(Cl)cc3)CC2)c1 | inactive
OC[C@H]1O[C@@H](n2cnc3c(NC4CCCCC4)ncnc32)[C@H](O)[C@@H]1O | inactive
NC(=O)C(=O)O | inactive
O=C(Nc1ccccc1)c1cc([N+](=O)[O-])ccc1Cl | inactive
NCCCCCCCCCCN | inactive
COC1=C(OC)C(=O)c2ccccc2C1=O | inactive
OCC1O[C@H](O)C(Cl)C(O)C1O (some centres not stated) | inactive
CCCN(CC1CC1)c1nc(C)nc(Nc2c(Cl)cc(Cl)cc2Cl)c1Cl | inactive
O=P(O)(O)C(Cl)(Cl)P(=O)(O)O | inactive
COc1cc(SC)ccc1C(=O)N1CCC(Cc2ccccc2)CC1 | inactive
Clc1ccc(N2CCN(Cc3c[nH]c4ncccc34)CC2)cc1 | inactive
Fc1ccc(C(OCCCc2cnc[nH]2)c2ccc(F)cc2)cc1 | inactive
CC(C)(C=O)Cc1cc(C(C)(C)C)c(O)c(C(C)(C)C)c1 | inactive
CC1(C)CCC=[N+]1[O-] | inactive
